# Reference: ChEMBL document CHEMBL1961873, “Compounds: GSK PKIS; Assays: Nanosyn kinase panel” (2012)
# Legend:
# [1] = target: Tyrosine-protein kinase SYK (Homo sapiens) (UniProt P43405); conditions: at 1 µM
# [2] = target: T1, Tyrosine-protein kinase Tec (Homo sapiens) (UniProt P42680); conditions: at 0.1 µM
# T1 sequence (whole entry): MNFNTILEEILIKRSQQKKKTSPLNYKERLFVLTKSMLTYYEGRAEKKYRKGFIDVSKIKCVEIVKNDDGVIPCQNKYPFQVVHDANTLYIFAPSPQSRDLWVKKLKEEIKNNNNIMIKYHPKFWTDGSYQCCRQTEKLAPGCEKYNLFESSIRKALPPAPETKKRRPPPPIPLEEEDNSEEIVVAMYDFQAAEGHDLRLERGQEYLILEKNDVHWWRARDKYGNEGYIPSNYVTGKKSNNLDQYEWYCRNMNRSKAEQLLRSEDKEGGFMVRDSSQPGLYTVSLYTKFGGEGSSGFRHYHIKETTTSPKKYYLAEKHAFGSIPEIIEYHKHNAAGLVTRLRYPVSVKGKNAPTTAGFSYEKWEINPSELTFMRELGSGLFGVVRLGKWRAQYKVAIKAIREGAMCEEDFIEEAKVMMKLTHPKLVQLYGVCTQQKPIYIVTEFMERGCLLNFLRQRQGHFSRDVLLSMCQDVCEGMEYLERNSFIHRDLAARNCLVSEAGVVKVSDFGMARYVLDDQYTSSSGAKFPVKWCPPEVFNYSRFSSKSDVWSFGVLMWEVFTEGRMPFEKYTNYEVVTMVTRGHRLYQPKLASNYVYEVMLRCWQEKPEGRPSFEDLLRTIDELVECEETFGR
# [3] = target: T1, Tyrosine-protein kinase Tec (Homo sapiens); conditions: at 1 µM
# [4] = target: Angiopoietin-1 receptor (Homo sapiens) (UniProt Q02763); conditions: at 0.1 µM
# [5] = target: Angiopoietin-1 receptor (Homo sapiens) (UniProt Q02763); conditions: at 1 µM
# [6] = target: T2, Non-receptor tyrosine-protein kinase TNK1 (Homo sapiens) (UniProt Q13470); conditions: at 0.1 µM
# T2 sequence (whole entry): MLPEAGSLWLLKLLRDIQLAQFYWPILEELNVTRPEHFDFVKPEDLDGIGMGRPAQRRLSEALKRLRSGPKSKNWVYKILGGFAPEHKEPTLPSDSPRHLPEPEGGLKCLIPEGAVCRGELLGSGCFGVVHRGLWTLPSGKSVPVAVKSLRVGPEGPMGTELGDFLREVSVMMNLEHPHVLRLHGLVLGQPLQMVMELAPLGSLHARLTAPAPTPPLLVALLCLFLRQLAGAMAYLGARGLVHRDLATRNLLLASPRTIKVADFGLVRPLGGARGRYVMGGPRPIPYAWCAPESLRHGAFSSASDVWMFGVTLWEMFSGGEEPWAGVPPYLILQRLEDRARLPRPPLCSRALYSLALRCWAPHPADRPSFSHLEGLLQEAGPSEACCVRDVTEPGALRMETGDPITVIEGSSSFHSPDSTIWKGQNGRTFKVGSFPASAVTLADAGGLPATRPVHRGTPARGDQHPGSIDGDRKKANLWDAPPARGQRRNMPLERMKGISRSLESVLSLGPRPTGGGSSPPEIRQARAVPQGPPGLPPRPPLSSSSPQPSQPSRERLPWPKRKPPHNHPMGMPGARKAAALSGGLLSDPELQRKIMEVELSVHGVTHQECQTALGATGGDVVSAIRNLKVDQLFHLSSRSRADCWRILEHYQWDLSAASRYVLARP
# [7] = target: T2, Non-receptor tyrosine-protein kinase TNK1 (Homo sapiens); conditions: at 1 µM
# [8] = target: Activated CDC42 kinase 1 (Homo sapiens) (UniProt Q07912); conditions: at 0.1 µM
# [9] = target: Activated CDC42 kinase 1 (Homo sapiens) (UniProt Q07912); conditions: at 1 µM
# [10] = target: High affinity nerve growth factor receptor (Homo sapiens) (UniProt P04629); conditions: at 0.1 µM
# [11] = target: High affinity nerve growth factor receptor (Homo sapiens) (UniProt P04629); conditions: at 1 µM
# [12] = target: BDNF/NT-3 growth factors receptor (Homo sapiens) (UniProt Q16620); conditions: at 0.1 µM
# [13] = target: BDNF/NT-3 growth factors receptor (Homo sapiens) (UniProt Q16620); conditions: at 1 µM
# [14] = target: NT-3 growth factor receptor (Homo sapiens) (UniProt Q16288); conditions: at 0.1 µM
# [15] = target: NT-3 growth factor receptor (Homo sapiens) (UniProt Q16288); conditions: at 1 µM
# [16] = target: T3, Tyrosine-protein kinase TXK (Homo sapiens) (UniProt P42681); conditions: at 0.1 µM
# T3 sequence (whole entry): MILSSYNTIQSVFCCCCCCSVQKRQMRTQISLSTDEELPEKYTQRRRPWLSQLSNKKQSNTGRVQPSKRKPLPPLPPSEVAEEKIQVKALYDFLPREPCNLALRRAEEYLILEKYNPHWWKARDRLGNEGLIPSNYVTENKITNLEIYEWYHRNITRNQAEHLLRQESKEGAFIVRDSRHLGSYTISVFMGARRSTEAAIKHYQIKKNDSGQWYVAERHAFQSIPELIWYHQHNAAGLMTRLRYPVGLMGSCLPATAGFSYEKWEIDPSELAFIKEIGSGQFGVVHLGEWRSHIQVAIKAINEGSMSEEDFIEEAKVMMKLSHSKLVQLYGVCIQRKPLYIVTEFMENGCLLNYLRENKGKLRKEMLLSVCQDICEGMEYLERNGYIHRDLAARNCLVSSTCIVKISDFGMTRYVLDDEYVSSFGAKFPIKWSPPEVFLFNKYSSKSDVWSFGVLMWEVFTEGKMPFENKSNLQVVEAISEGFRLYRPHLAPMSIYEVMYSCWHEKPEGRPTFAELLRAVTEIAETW
# [17] = target: T3, Tyrosine-protein kinase TXK (Homo sapiens); conditions: at 1 µM
# [18] = target: Non-receptor tyrosine-protein kinase TYK2 (Homo sapiens) (UniProt P29597); conditions: at 0.1 µM;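 note: each value is a mean of the inhibition readings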
# [19] = target: T4, Dual specificity protein kinase TTK (Homo sapiens) (UniProt P33981); conditions: at 1 µM;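 note: reported figures are mean TTK inhibition at 1 µM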
# T4 sequence (whole entry): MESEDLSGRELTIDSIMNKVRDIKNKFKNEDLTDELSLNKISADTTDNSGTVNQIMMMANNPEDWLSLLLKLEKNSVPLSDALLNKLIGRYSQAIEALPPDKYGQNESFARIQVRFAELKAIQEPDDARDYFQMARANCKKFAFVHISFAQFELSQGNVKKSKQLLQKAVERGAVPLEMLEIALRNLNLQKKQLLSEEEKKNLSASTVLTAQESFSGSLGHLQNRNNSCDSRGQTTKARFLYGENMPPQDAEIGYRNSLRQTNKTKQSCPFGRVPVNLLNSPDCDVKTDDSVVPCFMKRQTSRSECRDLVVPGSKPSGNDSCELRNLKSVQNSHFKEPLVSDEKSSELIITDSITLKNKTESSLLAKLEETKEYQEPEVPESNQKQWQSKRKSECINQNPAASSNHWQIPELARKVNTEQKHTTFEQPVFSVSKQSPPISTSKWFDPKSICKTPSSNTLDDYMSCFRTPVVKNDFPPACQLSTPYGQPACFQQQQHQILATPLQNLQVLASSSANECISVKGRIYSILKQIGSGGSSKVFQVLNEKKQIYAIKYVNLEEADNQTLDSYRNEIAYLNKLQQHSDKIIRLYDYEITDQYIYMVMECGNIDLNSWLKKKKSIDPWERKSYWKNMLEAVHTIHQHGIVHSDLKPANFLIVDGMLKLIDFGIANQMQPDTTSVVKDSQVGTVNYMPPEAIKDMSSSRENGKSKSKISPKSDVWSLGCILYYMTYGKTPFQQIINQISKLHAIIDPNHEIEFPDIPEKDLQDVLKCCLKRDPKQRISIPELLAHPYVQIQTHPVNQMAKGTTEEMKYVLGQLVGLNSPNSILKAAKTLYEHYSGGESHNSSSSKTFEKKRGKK
# [20] = target: T5, Aurora kinase A (Homo sapiens) (UniProt O14965); conditions: at 0.1 µM;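 note: each reported value is a mean percent inhibition of Aurora-A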
# T5 sequence (whole entry): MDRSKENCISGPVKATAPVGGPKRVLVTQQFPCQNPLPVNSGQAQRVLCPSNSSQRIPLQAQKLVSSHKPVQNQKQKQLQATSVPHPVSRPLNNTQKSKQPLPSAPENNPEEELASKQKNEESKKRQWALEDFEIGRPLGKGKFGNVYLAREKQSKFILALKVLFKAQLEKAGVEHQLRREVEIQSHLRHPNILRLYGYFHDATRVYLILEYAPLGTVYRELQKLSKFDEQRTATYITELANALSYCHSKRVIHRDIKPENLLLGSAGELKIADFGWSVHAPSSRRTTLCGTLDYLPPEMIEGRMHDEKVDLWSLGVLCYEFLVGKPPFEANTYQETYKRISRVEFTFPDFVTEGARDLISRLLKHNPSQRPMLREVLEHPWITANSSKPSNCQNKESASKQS
# Chain of NT-3 growth factor receptor (Homo sapiens) (Q16288 32-839 limits assumed): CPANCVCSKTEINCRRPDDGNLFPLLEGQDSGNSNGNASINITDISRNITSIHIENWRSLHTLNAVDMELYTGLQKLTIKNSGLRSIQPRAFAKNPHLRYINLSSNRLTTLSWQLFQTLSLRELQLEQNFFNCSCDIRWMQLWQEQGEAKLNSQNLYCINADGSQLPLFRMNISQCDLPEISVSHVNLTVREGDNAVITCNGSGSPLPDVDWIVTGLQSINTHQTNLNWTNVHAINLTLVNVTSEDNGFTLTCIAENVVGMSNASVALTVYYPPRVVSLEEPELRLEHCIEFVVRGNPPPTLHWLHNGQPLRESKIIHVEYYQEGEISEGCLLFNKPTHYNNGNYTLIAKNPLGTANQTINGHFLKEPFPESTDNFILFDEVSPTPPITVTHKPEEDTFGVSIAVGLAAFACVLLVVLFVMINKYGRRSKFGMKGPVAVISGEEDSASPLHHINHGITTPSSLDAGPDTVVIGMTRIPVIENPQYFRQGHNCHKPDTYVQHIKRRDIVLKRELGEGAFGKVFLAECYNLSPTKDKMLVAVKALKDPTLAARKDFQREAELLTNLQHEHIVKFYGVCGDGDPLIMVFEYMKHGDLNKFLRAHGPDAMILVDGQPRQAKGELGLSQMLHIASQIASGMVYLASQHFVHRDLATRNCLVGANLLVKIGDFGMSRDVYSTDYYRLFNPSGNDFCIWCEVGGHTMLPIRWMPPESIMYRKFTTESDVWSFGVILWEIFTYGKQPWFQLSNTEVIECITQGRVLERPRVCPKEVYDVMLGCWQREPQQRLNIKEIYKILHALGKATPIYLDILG
# Chain of BDNF/NT-3 growth factors receptor (Homo sapiens) (Q16620 32-822 limits assumed): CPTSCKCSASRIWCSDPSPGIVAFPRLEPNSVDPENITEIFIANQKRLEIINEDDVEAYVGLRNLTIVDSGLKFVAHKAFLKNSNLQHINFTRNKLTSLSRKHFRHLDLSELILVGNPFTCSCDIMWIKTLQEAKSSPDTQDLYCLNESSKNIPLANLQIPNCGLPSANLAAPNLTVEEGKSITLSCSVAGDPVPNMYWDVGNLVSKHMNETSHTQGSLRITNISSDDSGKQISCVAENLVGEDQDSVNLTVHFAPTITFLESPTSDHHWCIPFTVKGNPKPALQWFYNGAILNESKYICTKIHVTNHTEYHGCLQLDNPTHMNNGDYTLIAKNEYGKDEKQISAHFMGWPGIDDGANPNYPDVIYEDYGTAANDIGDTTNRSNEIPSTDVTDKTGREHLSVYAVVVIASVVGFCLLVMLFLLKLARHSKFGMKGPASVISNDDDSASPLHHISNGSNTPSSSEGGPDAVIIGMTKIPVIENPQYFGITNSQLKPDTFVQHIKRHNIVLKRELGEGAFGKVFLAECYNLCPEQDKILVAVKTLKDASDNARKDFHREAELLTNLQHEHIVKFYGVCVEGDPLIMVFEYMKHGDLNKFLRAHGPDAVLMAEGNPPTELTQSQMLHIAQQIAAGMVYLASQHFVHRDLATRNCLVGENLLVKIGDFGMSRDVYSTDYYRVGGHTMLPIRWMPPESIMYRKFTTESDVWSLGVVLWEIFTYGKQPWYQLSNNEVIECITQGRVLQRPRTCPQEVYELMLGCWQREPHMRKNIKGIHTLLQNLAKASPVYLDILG
# Chain of Angiopoietin-1 receptor (Homo sapiens) (Q02763 whole entry): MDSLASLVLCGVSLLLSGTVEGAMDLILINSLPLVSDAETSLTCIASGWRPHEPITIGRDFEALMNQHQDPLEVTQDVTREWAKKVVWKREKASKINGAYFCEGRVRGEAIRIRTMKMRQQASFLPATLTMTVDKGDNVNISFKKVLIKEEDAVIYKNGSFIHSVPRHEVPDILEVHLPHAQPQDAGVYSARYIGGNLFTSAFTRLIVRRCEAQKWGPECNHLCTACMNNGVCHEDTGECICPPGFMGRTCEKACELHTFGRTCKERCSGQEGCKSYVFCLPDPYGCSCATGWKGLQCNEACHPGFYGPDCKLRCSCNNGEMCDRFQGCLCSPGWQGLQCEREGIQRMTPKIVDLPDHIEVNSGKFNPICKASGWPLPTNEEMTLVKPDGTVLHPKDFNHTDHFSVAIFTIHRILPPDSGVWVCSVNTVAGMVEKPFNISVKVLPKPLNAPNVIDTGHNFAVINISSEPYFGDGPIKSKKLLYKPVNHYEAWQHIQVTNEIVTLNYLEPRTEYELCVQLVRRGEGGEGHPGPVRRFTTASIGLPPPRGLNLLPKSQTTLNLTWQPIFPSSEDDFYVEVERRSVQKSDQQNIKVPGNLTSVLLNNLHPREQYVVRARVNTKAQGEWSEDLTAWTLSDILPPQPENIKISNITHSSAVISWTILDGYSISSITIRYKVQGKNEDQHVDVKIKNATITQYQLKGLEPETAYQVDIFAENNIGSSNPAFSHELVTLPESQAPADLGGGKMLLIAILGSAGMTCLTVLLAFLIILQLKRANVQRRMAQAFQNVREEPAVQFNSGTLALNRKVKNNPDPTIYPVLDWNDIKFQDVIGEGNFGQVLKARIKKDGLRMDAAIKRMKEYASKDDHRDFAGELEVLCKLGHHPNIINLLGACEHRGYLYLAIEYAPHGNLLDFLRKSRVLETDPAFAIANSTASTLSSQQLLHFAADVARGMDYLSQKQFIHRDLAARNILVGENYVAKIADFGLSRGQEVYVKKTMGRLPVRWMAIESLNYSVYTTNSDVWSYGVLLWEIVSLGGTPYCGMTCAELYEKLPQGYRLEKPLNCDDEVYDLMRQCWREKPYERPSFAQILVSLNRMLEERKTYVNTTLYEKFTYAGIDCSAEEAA
# Chain of Activated CDC42 kinase 1 (Homo sapiens) (Q07912 whole entry, looked up): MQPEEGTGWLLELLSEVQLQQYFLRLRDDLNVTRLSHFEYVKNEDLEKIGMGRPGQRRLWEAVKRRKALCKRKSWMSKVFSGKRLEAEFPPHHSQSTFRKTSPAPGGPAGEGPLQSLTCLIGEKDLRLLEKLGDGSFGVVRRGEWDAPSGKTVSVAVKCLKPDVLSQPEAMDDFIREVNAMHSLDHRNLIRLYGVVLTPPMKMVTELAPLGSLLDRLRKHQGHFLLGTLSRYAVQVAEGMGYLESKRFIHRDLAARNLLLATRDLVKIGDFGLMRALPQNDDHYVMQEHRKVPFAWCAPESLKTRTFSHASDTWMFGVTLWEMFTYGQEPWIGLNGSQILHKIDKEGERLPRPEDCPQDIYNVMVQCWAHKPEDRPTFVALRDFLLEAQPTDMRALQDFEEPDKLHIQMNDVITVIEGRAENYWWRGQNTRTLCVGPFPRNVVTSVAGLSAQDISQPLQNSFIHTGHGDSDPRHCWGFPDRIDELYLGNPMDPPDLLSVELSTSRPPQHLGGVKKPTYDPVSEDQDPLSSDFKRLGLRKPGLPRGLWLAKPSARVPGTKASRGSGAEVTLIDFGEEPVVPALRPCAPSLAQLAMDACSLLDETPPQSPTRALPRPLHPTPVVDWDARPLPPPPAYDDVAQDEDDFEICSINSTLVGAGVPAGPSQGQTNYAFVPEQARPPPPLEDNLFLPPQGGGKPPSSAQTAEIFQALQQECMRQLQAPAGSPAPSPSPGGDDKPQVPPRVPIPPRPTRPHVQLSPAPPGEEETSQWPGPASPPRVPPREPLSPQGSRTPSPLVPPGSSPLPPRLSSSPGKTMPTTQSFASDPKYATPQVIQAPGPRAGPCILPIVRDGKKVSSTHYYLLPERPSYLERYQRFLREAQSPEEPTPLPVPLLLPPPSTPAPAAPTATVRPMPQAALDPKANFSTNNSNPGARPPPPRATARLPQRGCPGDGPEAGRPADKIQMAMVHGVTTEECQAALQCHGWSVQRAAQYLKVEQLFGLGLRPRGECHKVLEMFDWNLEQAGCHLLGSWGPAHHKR
# Chain of High affinity nerve growth factor receptor (Homo sapiens) (P04629 33-796 limits assumed): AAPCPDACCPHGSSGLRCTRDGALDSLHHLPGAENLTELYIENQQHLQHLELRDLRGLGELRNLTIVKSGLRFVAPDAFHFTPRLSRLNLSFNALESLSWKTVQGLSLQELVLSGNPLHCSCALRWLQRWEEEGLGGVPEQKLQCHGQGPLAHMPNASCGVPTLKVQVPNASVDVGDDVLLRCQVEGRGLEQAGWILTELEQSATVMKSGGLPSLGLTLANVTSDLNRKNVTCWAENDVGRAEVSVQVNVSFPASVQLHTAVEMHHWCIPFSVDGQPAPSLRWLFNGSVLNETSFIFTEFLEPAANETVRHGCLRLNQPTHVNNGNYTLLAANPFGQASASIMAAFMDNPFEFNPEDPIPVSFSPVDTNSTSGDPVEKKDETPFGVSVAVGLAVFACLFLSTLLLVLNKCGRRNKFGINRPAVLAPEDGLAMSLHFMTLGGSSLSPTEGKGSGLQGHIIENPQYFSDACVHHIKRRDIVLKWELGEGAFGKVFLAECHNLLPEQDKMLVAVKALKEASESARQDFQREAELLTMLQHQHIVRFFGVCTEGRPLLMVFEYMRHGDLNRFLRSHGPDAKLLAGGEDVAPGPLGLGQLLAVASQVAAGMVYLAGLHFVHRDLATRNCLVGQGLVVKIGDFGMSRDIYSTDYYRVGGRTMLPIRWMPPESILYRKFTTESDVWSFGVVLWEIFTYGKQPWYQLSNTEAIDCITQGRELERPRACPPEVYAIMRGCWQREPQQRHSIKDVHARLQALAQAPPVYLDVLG
SMILES,inhibition [1],inhibition [2],inhibition [3],inhibition [4],inhibition [5],inhibition [6],inhibition [7],inhibition [8],inhibition [9],inhibition [10],inhibition [11],inhibition [12],inhibition [13],inhibition [14],inhibition [15],inhibition [16],inhibition [17],inhibition [18],inhibition [19],inhibition [20]
CCN1CCC(C(=O)Nc2n[nH]c3nnc(-c4cccc(F)c4F)cc23)CC1,0.2%,-1.63%,0.37%,1.84%,2.91%,1.54%,0.05%,-0.13%,0.07%,1.95%,4.28%,0.46%,1.47%,2.09%,0.96%,-0.15%,1.19%,3.04%,2.28%,2.41%
Fc1ccc(Nc2nccc(-c3c(-c4ccc(C(F)(F)F)cc4)nn4ncccc34)n2)cc1F,-0.68%,4.32%,6.72%,1.72%,1.95%,3.85%,-0.46%,1.2%,0.83%,2.39%,1.59%,2.27%,2.56%,3.55%,2.83%,2.95%,4.27%,-3.95%,8.25%,3.59%
Cc1cc(O)cc(C)c1/C=C/c1cncc(C(N)=O)c1,0.5%,5.81%,32.2%,2.45%,5.29%,4.23%,14.4%,1.58%,6.06%,4.13%,1.48%,1.71%,0.87%,1.25%,0.56%,5.98%,27.9%,-2.57%,2.18%,2.32%
CS(=O)(=O)Nc1ccc(-c2cc(-c3ccccc3)cc(C(N)=O)c2N)cc1,0.38%,0.8%,1.3%,0.34%,0.58%,1.13%,5.5%,-0.09%,-0.33%,3.2%,3.74%,1.96%,2.61%,1.09%,0.08%,0.48%,2.13%,-1.8%,3.01%,1.29%
